Measurements as given in PubChem BioAssay AID651739 (Broad Institute, 2012).
The whole screen tested about 5,600 compounds, of which about 4,100 (73%) were called active. Roughly 4% stayed inconclusive and do not appear here.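 Rule for the calls: active = mean replicate inhibition above about 95% and at least 55% of replicates individually reaching it (limit read from the data); inconclusive = only one of the two criteria is met; inactive = neither criterion is met.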 The set was probably picked from earlier hits. The list is a sample of the results.

Assay: T. cruzi intracellular proliferation inhibitors, confirmation, cell-based, NIH3T3 host, beta-gal parasite, luminescence, cherry-pick (AID 651739)
Details: T. cruzi beta-gal in NIH3T3, GalScreen luminescence, 90 h; at 8.35 µM; hits give high values

| Compound | inhibition |
| --- | --- |
| C/C=C/c1ccc([C@H]2[C@H](CO)N3CCCCN(C(=O)Cc4ccncc4)C[C@@H]23)cc1 | 99.2% (active) |
| O=C(Cc1cccnc1)N1CCCCN2[C@@H](CO)[C@H](c3ccc(C#CC4CCCC4)cc3)[C@@H]2C1 | 103% (active) |
| COc1ccc(-c2ccc([C@H]3[C@H](CO)N4CCCCN(C(=O)Cc5ccncc5)C[C@@H]34)cc2)cc1 | 89.1% (inactive) |
| COc1ccc(C#Cc2ccc([C@H]3[C@H](CO)N4CCCCN(C(=O)Cc5ccccc5)C[C@@H]34)cc2)cc1 | 95.6% (active) |
| O=C(Cc1ccccn1)N1CCCCN2[C@@H](CO)[C@@H](c3ccc(C#Cc4ccccc4)cc3)[C@@H]2C1 | 112% (active) |
